{"source": "PubChem BioAssay (EPA / NIEHS)", "note": "Activity calls are given as the source filed them. Rule for the calls: active = hit-call score of the fitted dose curve at least 0.9, where 1 is the maximum; inactive = score below 0.9."}
{"read-out": "Interleukin-6 (IL6), IL6 (gene 3569)", "experiment": "BSK_CASM3C_IL6: BioMAP Diversity Plus: CASM3C Assay for Interleukin-6 (IL6) Biomarker Activity for (AID 2283040)", "settings": "primary human coronary artery smooth muscle cells; actives raise or lower the signal"}
{"compound": "O=C(O)C1C2CCC(O2)C1C(=O)O", "note": "(configuration not stated)", "outcome": "inactive"}
{"compound": "Nc1ccc(Cl)cc1N", "outcome": "inactive"}
{"compound": "OCCCl", "outcome": "inactive"}
{"compound": "c1ccc2c(c1)-c1cccc3cccc-2c13", "outcome": "inactive"}
{"compound": "CCCCCCCCn1sccc1=O", "AC50": "28.3 µM (active)"}
{"compound": "c1ccc(C2CO2)cc1", "note": "(configuration not stated)", "outcome": "inactive"}
{"compound": "CC(C)(C)OOC(C)(C)CCC(C)(C)OOC(C)(C)C", "outcome": "inactive"}
{"compound": "c1ccc2c(c1)oc1ccccc12", "outcome": "inactive"}
{"compound": "CN(C)c1ccc(C(=O)c2ccc(N(C)C)cc2)cc1", "outcome": "inactive"}
{"compound": "Oc1ccccc1Cl", "outcome": "inactive"}
{"compound": "Clc1ccccc1Cl", "outcome": "inactive"}
{"compound": "O=C(N[C@H](c1ccccc1)[C@@H]1CN2CCC1CC2)c1c(Cl)ccc(C(F)(F)F)c1Cl", "outcome": "inactive"}
{"compound": "ClCCOCCCl", "outcome": "inactive"}
{"compound": "Cc1ccc([N+](=O)[O-])cc1", "outcome": "inactive"}
{"compound": "CO[C@@H]1[C@H](OC(=O)NC(=O)CCl)CC[C@]2(CO2)[C@H]1[C@@]1(C)O[C@@H]1CC=C(C)C", "outcome": "inactive"}
{"compound": "Nc1ccc([N+](=O)[O-])cc1", "outcome": "inactive"}
{"compound": "Nc1ccc(Oc2ccc(N)cc2)cc1", "outcome": "inactive"}
{"compound": "CC(C)(O)c1cnn2c(-c3ccc(F)c(-c4c(F)cccc4C#N)c3)cnc2n1", "outcome": "inactive"}
{"compound": "OCCCBr", "outcome": "inactive"}
{"compound": "[O-][Cl+]O", "outcome": "inactive"}
{"compound": "C1=Cc2cccc3cccc1c23", "outcome": "inactive"}
{"compound": "CN(C)C(=O)Nc1ccc(Cl)cc1", "outcome": "inactive"}
{"compound": "ClC1=C(Cl)C2(Cl)C3C(Cl)C=CC3C1(Cl)C2(Cl)Cl", "note": "(configuration not stated)", "AC50": "27.2 µM (active)"}
{"compound": "Cc1ccc(N=C=O)cc1N=C=O", "outcome": "inactive"}
{"compound": "O=Cc1ccco1", "outcome": "inactive"}
{"compound": "CCCSC(=O)N(CCC)CCC", "outcome": "inactive"}
{"compound": "Clc1ccc(Cl)c(Cl)c1", "outcome": "inactive"}
{"compound": "CCC12COCN1COC2", "outcome": "inactive"}
{"read-out": "Tissue plasminogen activator (tPA), PLAT (gene 5327)", "experiment": "BSK_BE3C_tPA: BioMAP Diversity Plus: BE3C Assay for Tissue plasminogen activator (tPA) Biomarker Activity (AID 2283041);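 for outcome: tPA level quantified by ELISA one day after compound addition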", "settings": "primary human bronchial epithelial cells; actives raise or lower the signal", "outline": "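Using human lung primary bronchial epithelial cells, tPA was measured by ELISA 24 h after dosing; data fitted relative to DMSO.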"}
{"compound": "O=C(O)C1C2CCC(O2)C1C(=O)O", "note": "(configuration not stated)", "AC50": "18.6 µM (active)"}
{"compound": "Nc1ccc(Cl)cc1N", "outcome": "inactive"}
{"compound": "OCCCl", "outcome": "inactive"}
{"compound": "c1ccc2c(c1)-c1cccc3cccc-2c13", "outcome": "inactive"}
{"compound": "CCCCCCCCn1sccc1=O", "AC50": "6.84 µM (active)"}
{"compound": "c1ccc(C2CO2)cc1", "note": "(configuration not stated)", "outcome": "inactive"}
{"compound": "CC(C)(C)OOC(C)(C)CCC(C)(C)OOC(C)(C)C", "outcome": "inactive"}
{"compound": "c1ccc2c(c1)oc1ccccc12", "outcome": "inactive"}
{"compound": "CN(C)c1ccc(C(=O)c2ccc(N(C)C)cc2)cc1", "outcome": "inactive"}
{"compound": "Oc1ccccc1Cl", "outcome": "inactive"}
{"compound": "Clc1ccccc1Cl", "outcome": "inactive"}
{"compound": "O=C(N[C@H](c1ccccc1)[C@@H]1CN2CCC1CC2)c1c(Cl)ccc(C(F)(F)F)c1Cl", "AC50": "29.7 µM (active)"}
{"compound": "ClCCOCCCl", "outcome": "inactive"}
{"compound": "Cc1ccc([N+](=O)[O-])cc1", "outcome": "inactive"}
{"compound": "CO[C@@H]1[C@H](OC(=O)NC(=O)CCl)CC[C@]2(CO2)[C@H]1[C@@]1(C)O[C@@H]1CC=C(C)C", "AC50": "7.73 µM (active)"}
{"compound": "Nc1ccc([N+](=O)[O-])cc1", "outcome": "inactive"}
{"compound": "Nc1ccc(Oc2ccc(N)cc2)cc1", "outcome": "inactive"}
{"compound": "CC(C)(O)c1cnn2c(-c3ccc(F)c(-c4c(F)cccc4C#N)c3)cnc2n1", "AC50": "25.3 µM (active)"}
{"compound": "OCCCBr", "outcome": "inactive"}
{"compound": "[O-][Cl+]O", "outcome": "inactive"}
{"compound": "C1=Cc2cccc3cccc1c23", "outcome": "inactive"}
{"compound": "CN(C)C(=O)Nc1ccc(Cl)cc1", "outcome": "inactive"}
{"compound": "ClC1=C(Cl)C2(Cl)C3C(Cl)C=CC3C1(Cl)C2(Cl)Cl", "note": "(configuration not stated)", "AC50": "20 µM (active)"}
{"compound": "Cc1ccc(N=C=O)cc1N=C=O", "outcome": "inactive"}
{"compound": "O=Cc1ccco1", "outcome": "inactive"}
{"compound": "CCCSC(=O)N(CCC)CCC", "outcome": "inactive"}
{"compound": "Clc1ccc(Cl)c(Cl)c1", "outcome": "inactive"}
{"compound": "CCC12COCN1COC2", "outcome": "inactive"}
{"read-out": "Interleukin-8 (IL8), CXCL8 (gene 3576)", "experiment": "BSK_CASM3C_IL8: BioMAP Diversity Plus: CASM3C Assay for Interleukin-8 (IL8) Biomarker Activity (AID 2283042);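 note: IL-8 protein level quantified by ELISA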", "settings": "primary human coronary artery smooth muscle cells; actives raise or lower the signal"}
{"compound": "O=C(O)C1C2CCC(O2)C1C(=O)O", "note": "(configuration not stated)", "outcome": "inactive"}
{"compound": "Nc1ccc(Cl)cc1N", "outcome": "inactive"}
{"compound": "OCCCl", "outcome": "inactive"}
{"compound": "c1ccc2c(c1)-c1cccc3cccc-2c13", "outcome": "inactive"}
{"compound": "CCCCCCCCn1sccc1=O", "AC50": "14.3 µM (active)"}
{"compound": "c1ccc(C2CO2)cc1", "note": "(configuration not stated)", "outcome": "inactive"}
{"compound": "CC(C)(C)OOC(C)(C)CCC(C)(C)OOC(C)(C)C", "outcome": "inactive"}
{"compound": "c1ccc2c(c1)oc1ccccc12", "outcome": "inactive"}
{"compound": "CN(C)c1ccc(C(=O)c2ccc(N(C)C)cc2)cc1", "outcome": "inactive"}
{"compound": "Oc1ccccc1Cl", "outcome": "inactive"}
{"compound": "Clc1ccccc1Cl", "outcome": "inactive"}
{"compound": "O=C(N[C@H](c1ccccc1)[C@@H]1CN2CCC1CC2)c1c(Cl)ccc(C(F)(F)F)c1Cl", "outcome": "inactive"}
{"compound": "ClCCOCCCl", "outcome": "inactive"}
{"compound": "Cc1ccc([N+](=O)[O-])cc1", "outcome": "inactive"}
{"compound": "CO[C@@H]1[C@H](OC(=O)NC(=O)CCl)CC[C@]2(CO2)[C@H]1[C@@]1(C)O[C@@H]1CC=C(C)C", "outcome": "inactive"}
{"compound": "Nc1ccc([N+](=O)[O-])cc1", "outcome": "inactive"}
{"compound": "Nc1ccc(Oc2ccc(N)cc2)cc1", "outcome": "inactive"}
{"compound": "CC(C)(O)c1cnn2c(-c3ccc(F)c(-c4c(F)cccc4C#N)c3)cnc2n1", "outcome": "inactive"}
{"compound": "OCCCBr", "outcome": "inactive"}
{"compound": "[O-][Cl+]O", "outcome": "inactive"}
{"compound": "C1=Cc2cccc3cccc1c23", "outcome": "inactive"}
{"compound": "CN(C)C(=O)Nc1ccc(Cl)cc1", "outcome": "inactive"}
{"compound": "ClC1=C(Cl)C2(Cl)C3C(Cl)C=CC3C1(Cl)C2(Cl)Cl", "note": "(configuration not stated)", "AC50": "34.6 µM (active)"}
{"compound": "Cc1ccc(N=C=O)cc1N=C=O", "outcome": "inactive"}
{"compound": "O=Cc1ccco1", "outcome": "inactive"}
{"compound": "CCCSC(=O)N(CCC)CCC", "outcome": "inactive"}
{"compound": "Clc1ccc(Cl)c(Cl)c1", "outcome": "inactive"}
{"compound": "CCC12COCN1COC2", "outcome": "inactive"}
{"read-out": "Human Leukocyte Antigen - DR isotype (HLADR), HLA-DRA (gene 3122)", "experiment": "BSK_CASM3C_HLADR: BioMAP Diversity Plus: CASM3C Assay for Human Leukocyte Antigen - DR isotype (HLADR) Biomarker Activity (AID 2283043);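 note: cell-surface HLA-DR protein level quantified by ELISA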", "settings": "primary human coronary artery smooth muscle cells; actives raise or lower the signal"}
{"compound": "O=C(O)C1C2CCC(O2)C1C(=O)O", "note": "(configuration not stated)", "AC50": "4.92 µM (active)"}
{"compound": "Nc1ccc(Cl)cc1N", "outcome": "inactive"}
{"compound": "OCCCl", "outcome": "inactive"}
{"compound": "c1ccc2c(c1)-c1cccc3cccc-2c13", "outcome": "inactive"}
{"compound": "CCCCCCCCn1sccc1=O", "AC50": "4.85 µM (active)"}
{"compound": "c1ccc(C2CO2)cc1", "note": "(configuration not stated)", "outcome": "inactive"}
{"compound": "CC(C)(C)OOC(C)(C)CCC(C)(C)OOC(C)(C)C", "outcome": "inactive"}
{"compound": "c1ccc2c(c1)oc1ccccc12", "outcome": "inactive"}
{"compound": "CN(C)c1ccc(C(=O)c2ccc(N(C)C)cc2)cc1", "outcome": "inactive"}
{"compound": "Oc1ccccc1Cl", "outcome": "inactive"}
{"compound": "Clc1ccccc1Cl", "outcome": "inactive"}
{"compound": "O=C(N[C@H](c1ccccc1)[C@@H]1CN2CCC1CC2)c1c(Cl)ccc(C(F)(F)F)c1Cl", "outcome": "inactive"}
{"compound": "ClCCOCCCl", "outcome": "inactive"}
{"compound": "Cc1ccc([N+](=O)[O-])cc1", "outcome": "inactive"}
{"compound": "CO[C@@H]1[C@H](OC(=O)NC(=O)CCl)CC[C@]2(CO2)[C@H]1[C@@]1(C)O[C@@H]1CC=C(C)C", "AC50": "8.37 µM (active)"}
{"compound": "Nc1ccc([N+](=O)[O-])cc1", "outcome": "inactive"}
{"compound": "Nc1ccc(Oc2ccc(N)cc2)cc1", "outcome": "inactive"}
{"compound": "CC(C)(O)c1cnn2c(-c3ccc(F)c(-c4c(F)cccc4C#N)c3)cnc2n1", "AC50": "32.9 µM (active)"}
{"compound": "OCCCBr", "outcome": "inactive"}
{"compound": "[O-][Cl+]O", "outcome": "inactive"}
{"compound": "C1=Cc2cccc3cccc1c23", "outcome": "inactive"}
{"compound": "CN(C)C(=O)Nc1ccc(Cl)cc1", "outcome": "inactive"}
{"compound": "ClC1=C(Cl)C2(Cl)C3C(Cl)C=CC3C1(Cl)C2(Cl)Cl", "note": "(configuration not stated)", "AC50": "29.3 µM (active)"}
{"compound": "Cc1ccc(N=C=O)cc1N=C=O", "AC50": "28.5 µM (active)"}
{"compound": "O=Cc1ccco1", "outcome": "inactive"}
{"compound": "CCCSC(=O)N(CCC)CCC", "outcome": "inactive"}
{"compound": "Clc1ccc(Cl)c(Cl)c1", "outcome": "inactive"}
{"compound": "CCC12COCN1COC2", "outcome": "inactive"}
